Assay results from PubChem BioAssay (NCATS).
Records with an inconclusive call do not appear. A number with no mark means an inactive call. The source made the active and inactive calls. Calls come from the whole dose curve.

Experiment: Validation screen for inhibitors of Lassa infection (AID 463096)
Conditions: Lassa virus infection, cell-based; series mostly up to 46.1 µM; activity change, negative = inhibition: at the top concentration
% is set by controls: 0 for no effect and ±100 for the full control effect; potency is the fitted concentration of half-maximal effect.

Going from `CCOC(=O)C1=C[C@]2(CC)CCCN3CCc4c(n1c1ccccc41)[C@@H]32` to `O=C(c1ccc(F)cc1)C1CCN(CCn2c(=O)[nH]c3ccccc3c2=O)CC1`, the “activity change, negative = inhibition” value rises from -28.6% to -6.91%.

Compared with `COc1cc(C(=O)OCCCN2CCCN(CCCOC(=O)c3cc(OC)c(OC)c(OC)c3)CC2)cc(OC)c1OC`, `O=C1CC2(CCCC2)CC(=O)N1CCCCN1CCN(c2ncccn2)CC1` is higher in “activity change, negative = inhibition” value: -40.5% for the first, 5.16% for the second.

Going from `CN(C)C/C=C(/c1ccc(Br)cc1)c1cccnc1` to `CN(C)CC[C@@H](c1ccc(Cl)cc1)c1ccccn1`, the “activity change, negative = inhibition” value rises from -28.8% to 29.3%.

Compared with `NC(N)=NCCC[C@H](N)C(=O)O`, `C[N+](C)(C)CCOC(=O)CCC(=O)OCC[N+](C)(C)C` is lower in “activity change, negative = inhibition” value: 9.02% for the first, -21.8% for the second.

Compared with `CC(C)NCC(O)COc1ccc(COCCOC(C)C)cc1` (configuration not stated), `OCc1cc(C(O)CNCCCCCCOCCCCc2ccccc2)ccc1O` (configuration not stated) is lower in “activity change, negative = inhibition” value: -2.19% for the first, -44.5% for the second.

First: Cc1ccc(C(=O)Nc2ccc(S(=O)(=O)O)c3cc(S(=O)(=O)O)cc(S(=O)(=O)O)c23)cc1NC(=O)c1cccc(NC(=O)Nc2cccc(C(=O)Nc3cc(C(=O)Nc4ccc(S(=O)(=O)O)c5cc(S(=O)(=O)O)cc(S(=O)(=O)O)c45)ccc3C)c2)c1
Second: CCCCNc1cc(C(=O)O)cc(S(N)(=O)=O)c1Oc1ccccc1
The “activity change, negative = inhibition” value of the first is higher: -19.5% for the first, -28.3% for the second.

First: CCN(CC)CCOCCOC(=O)C1(c2ccccc2)CCCC1
Second: Cc1ccc(=O)n(-c2ccccc2)c1
The “activity change, negative = inhibition” value of the first is lower: -27% for the first, 12.4% for the second.

First: CCCn1cnc2c1c(=O)n(CCCCC(C)=O)c(=O)n2C
Second: Cc1cc(C(C)(C)C)c(O)c(C)c1CC1=NCCN1
The “activity change, negative = inhibition” value of the first is higher: -12.2% for the first, -18.3% for the second.

For `C[n+]1cc2c3c(ccc2c2ccc4cc5c(cc4c21)OCO5)OCO3`, the Potency was 2 µM (active).
